Results taken from PubChem BioAssay (NCI).
Values joined by “and” are separate entries in the source; they are usually repeats but may differ in a detail not shown here. Identical values can stand only once. This is part of a sample that, as a whole, favours compounds with a hit. Of some 83,000 tested, about 20% had one in any assay.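 A percent growth of 40 corresponds to 60% growth inhibition; 0 means no net growth; -100 means all cells died. Active threshold: below 10.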 More than one record can exist for a structure, and the calls need not agree. Active and inactive are the calls of the source.

Experiments:
Experiment in all cases: NCI-60 one-dose screen, 48 h (100 = growth as untreated, 0 = no growth, -100 = all killed)
Details in all cases: 10 µM unless noted
[1] = system: DU-145 prostate
[2] = system: K-562 leukemia
[3] = system: MALME-3M melanoma
[4] = system: MDA-MB-231 breast
[5] = system: RXF 393 renal
[6] = system: SF-268 CNS
[7] = system: SF-295 CNS
[8] = system: SF-539 CNS
[9] = system: UACC-257 melanoma
[10] = system: M14 melanoma

| Structure (SMILES) | growth [1] | growth [2] | growth [3] | growth [4] | growth [5] | growth [6] | growth [7] | growth [8] | growth [9] | growth [10] |
| --- | --- | --- | --- | --- | --- | --- | --- | --- | --- | --- |
| O=C1CCN(Cc2ccccc2)C(=S)N1 | 140% (inactive) and 107% (inactive) | 87% (inactive) | 92.6% (inactive) and 101% (inactive) | 125% (inactive) and 98.1% (inactive) | 122% (inactive) and 121% (inactive) | 111% (inactive) and 99.5% (inactive) | 118% (inactive) and 133% (inactive) | 111% (inactive) and 98.6% (inactive) | 114% (inactive) and 107% (inactive) | 103% (inactive) and 112% (inactive) |
| CCN(CC)CCC(CNc1c2ccc([N+](=O)[O-])cc2nc2cc(OC)c(OC)cc12)c1ccccc1 (centres undefined) | -85.2% (active) and -100% (active) | -18.8% (active) | -80.1% (active) and -89.1% (active) | -58.4% (active) and -94.9% (active) | -89.8% (active) | -48.5% (active) and -98.7% (active) | 3.98% (active) and -90.3% (active) | -86.9% (active) and -100% (active) | -41.2% (active) and -97.1% (active) | -63.2% (active) and -97.4% (active) |
| COc1ccc(-c2ncnc3c2ncn3C/C=C/CCl)cc1 | 81.8% (inactive) and 112% (inactive) | 67.2% (inactive) and 77.5% (inactive) | 61.8% (inactive) and 49.7% (inactive) | 88.8% (inactive) and 89.2% (inactive) | 7.94% (active) and 42.6% (inactive) | 87.7% (inactive) and 86.8% (inactive) | 109% (inactive) and 92.6% (inactive) | 75.9% (inactive) and 98.9% (inactive) | 80.5% (inactive) and 77.7% (inactive) | 70.9% (inactive) and 87% (inactive) |
| Oc1c(Cl)cc(Cl)cc1Sc1cc(Cl)cc(Cl)c1O | 75.6% (inactive) and 29.3% (inactive) and 94.6% (inactive) | 18% (inactive) and 8.54% (active) and 41% (inactive) | 10.7% (inactive) and 11.3% (inactive) and 82.2% (inactive) | 84.2% (inactive) and -21.8% (active) and 79.6% (inactive) | 91.3% (inactive) and 16.1% (inactive) and 87.9% (inactive) | 33.2% (inactive) and 21.9% (inactive) and 72.1% (inactive) | 18.6% (inactive) and 15.7% (inactive) and 75.4% (inactive) | 25.8% (inactive) and 93.6% (inactive) | 56% (inactive) and -16.2% (active) and 77.3% (inactive) | 69.1% (inactive) and 35% (inactive) and 105% (inactive) |
| CC(=O)Nc1ccc2cc3ccc(NC(C)=O)cc3nc2c1 | 64.5% (inactive) and 38.2% (inactive) | 66% (inactive) and 98.4% (inactive) | 134% (inactive) and 94.6% (inactive) | 65% (inactive) and 75.7% (inactive) | 82.7% (inactive) and 103% (inactive) | 64.2% (inactive) and 57% (inactive) | 71.9% (inactive) and 57.9% (inactive) | 96.4% (inactive) and 87.4% (inactive) | 111% (inactive) and 118% (inactive) | 88% (inactive) and 87.8% (inactive) |
| COc1ccc2nc(Cl)cc(C)c2c1 | 104% (inactive) and 101% (inactive) | 104% (inactive) and 89.5% (inactive) | 97.5% (inactive) and 127% (inactive) | 99.9% (inactive) and 102% (inactive) | 91.6% (inactive) and 75.9% (inactive) | 101% (inactive) and 116% (inactive) | 92.8% (inactive) and 87.6% (inactive) | 96.5% (inactive) and 107% (inactive) | 100% (inactive) and 95.9% (inactive) | 100% (inactive) and 109% (inactive) |
| CC(=O)Oc1cc(C(=O)O)cc(OC(C)=O)c1OC(C)=O | 118% (inactive) and 113% (inactive) | 108% (inactive) | 115% (inactive) and 96.5% (inactive) | 94% (inactive) and 97.3% (inactive) | 99.5% (inactive) and 122% (inactive) | 107% (inactive) and 102% (inactive) | 107% (inactive) and 102% (inactive) | 121% (inactive) and 104% (inactive) | 95.3% (inactive) and 90.7% (inactive) | 105% (inactive) and 99% (inactive) |
| CCN(CC)CCOc1ccc2c(c1)C(=O)c1cc(OCCN(CC)CC)ccc1-2 | 74.6% (inactive) and 64.7% (inactive) | 41.7% (inactive) and -9.47% (active) | 98.2% (inactive) and 80.2% (inactive) | 65.5% (inactive) and 78.5% (inactive) | 71.4% (inactive) | 75.1% (inactive) and 54.8% (inactive) | 82.6% (inactive) and 71.5% (inactive) | 50% (inactive) and 38.4% (inactive) | 89.9% (inactive) and 88.6% (inactive) | 91.7% (inactive) and 83.4% (inactive) |
| CCN(CC)CCCC(C)N(Cc1ccccc1)CC(O)c1ccc(Cl)cc1 (centres undefined) | 109% (inactive) and 106% (inactive) | 100% (inactive) and 106% (inactive) | 103% (inactive) | 114% (inactive) and 105% (inactive) | 101% (inactive) and 106% (inactive) | 102% (inactive) and 100% (inactive) | 103% (inactive) and 96% (inactive) | 111% (inactive) and 95.9% (inactive) | 102% (inactive) and 105% (inactive) | 109% (inactive) and 104% (inactive) |
| Clc1ccc(NC(Nc2ccc(Cl)cc2)C(Cl)(Cl)Cl)cc1 | 112% (inactive) and 100% (inactive) | 17.7% (inactive) and 43.8% (inactive) | 101% (inactive) and 114% (inactive) | 87.3% (inactive) and 116% (inactive) | 111% (inactive) and 113% (inactive) | 87.7% (inactive) and 90.5% (inactive) | 90.3% (inactive) and 97% (inactive) | 110% (inactive) and 100% (inactive) | 90.1% (inactive) and 99.6% (inactive) |  |
| CN1CCN(Cc2occc(=O)c2O)CCN(C)CCN(Cc2occc(=O)c2O)CC1 | 124% (inactive) and 61.6% (inactive) | 101% (inactive) and 16.6% (inactive) | 106% (inactive) and 72% (inactive) | 106% (inactive) and 62.3% (inactive) | 96.6% (inactive) and 72.9% (inactive) | 113% (inactive) and 63.7% (inactive) | 102% (inactive) and 76.2% (inactive) | 93.7% (inactive) and 48% (inactive) | 61.6% (inactive) | 105% (inactive) and 52.9% (inactive) |
| O=C(CN1CCOCC1)N1CCOCC1 | 120% (inactive) and 117% (inactive) | 102% (inactive) and 108% (inactive) | 90.6% (inactive) | 108% (inactive) and 98.1% (inactive) | 126% (inactive) and 119% (inactive) | 108% (inactive) and 115% (inactive) | 113% (inactive) and 104% (inactive) | 111% (inactive) and 101% (inactive) | 107% (inactive) and 106% (inactive) | 97.4% (inactive) and 106% (inactive) |
| COc1ccccc1C(C)=O | 107% (inactive) and 113% (inactive) | 84.9% (inactive) and 106% (inactive) | 114% (inactive) and 107% (inactive) | 104% (inactive) and 117% (inactive) | 99.3% (inactive) and 121% (inactive) | 92.7% (inactive) and 107% (inactive) | 106% (inactive) | 105% (inactive) and 107% (inactive) | 107% (inactive) and 110% (inactive) | 105% (inactive) and 95.7% (inactive) |
